Abeta rescue = qHTS for compounds that reverse cellular toxicity of Amyloid beta (A-beta) peptide in yeast: Primary Screen; yeast expressing A-beta42, growth rescue, OD600, 48 h; response scale: 0% DMSO, 100% iron-clioquinol control; Potency, µM (top dose mostly 46.1 µM), usual class: activators; 0.063% of 410,000 active; AID 1347071, 2019; further: nearly all actives have a fitted effect of over 55% in size
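Yeast A-beta toxicity model in growth medium with pinned compounds, 48 h at 30 C; growth read as absorbance at 600 nm. Normalized to FeCl3/clioquinol equimolar mix (positive) and DMSO (negative).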
FUS suppressor = qHTS for Suppressors of FUS Proteinopathy: Primary screen using FUS-linked yeast assay; S. cerevisiae FUS-expressing, growth rescue, OD600, 24 h; Potency, µM (highest dose often 76.6 µM), hits mostly activators; 0.24% of 390,000 active;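 further: plate controls were DMSO vehicle for no effect and reference control for full effect; nearly all actives have a fitted effect of over 55% in size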
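Yeast FUS proteinopathy model; galactose-induced FUS (2%), starting OD 0.005. Cpds in dilution series, 24hr, 30C, 99% humidity. Abs 600 nm growth. Pos ctrl CP55940 (top 92uM final); neg ctrl DMSO.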
aSyn rescue = qHTS of alpha-syn Inhibitors | Yeast expressing alpha-synuclein, growth rescue, BacTiter-Glo, 24 h | Potency, µM (series often up to 46.1 µM), inactives show at the top dose growth rescue (activation), usual class: activators | 0.14% of 370,000 active | AID 652106, 2013; further: % of control where 0% means no effect; nearly all actives have a fitted effect of over 65% in size
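Readout is rescue of growth in alpha-synuclein-expressing yeast, so inhibitors of toxicity appear as activators. Growth after 24 hr at 30 deg C in galactose medium is quantified by luminescence.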
TDP43 rescue = qHTS of TDP-43 Inhibitors. TDP-43 expressing yeast growth rescue, BacTiter-Glo, 24 h. AID 652104, 2013. 1.8% of 410,000 active. Potency, µM (top dose mostly 46.1 µM), for inactives: top-dose growth rescue (activation), most hits filed as activators; further: % of control where 0% means no effect; nearly all actives have a fitted effect of over 50% in size
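Yeast cells expressing TDP-43 under galactose induction are exposed to compounds for 24 hr at 30 deg C. BacTiter-Glo luminescence measures growth, so protective compounds score as activators.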
Mito fusion act = qHTS Assay for Small Molecule Inhibitors of Mitochondrial Division or Activators of Mitochondrial Fusion; S. cerevisiae fusion-defective mutant growth rescue, CellTiterGlo 48 h; Potency, µM (series often up to 46.1 µM), for inactives: at the top dose growth rescue (activation), usual class: activators; 0.23% of 320,000 active; further: % of control where 0% means no effect; nearly all actives have a fitted effect of over 45% in size
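Luminescent cell viability in 1536-well qHTS format served as the measure of rescued growth in ts fusion-mutant S. cerevisiae cultured on non-fermentable YPEG for 48 hours at 37C.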
An asterisk follows results filed as active; i = inactive; ? = inconclusive; / = not tested or not shown; ! = not confirmed by another sample; [ ] = remark or other dose. Only some compounds are listed: those with a hit (about 2.2% of all), similar ones and a draw of the others. The call rests on the fitted dose curve; in most records, active means well fitted curve in the direction sought with a large enough effect; inconclusive means small, poorly fitted or top-dose-only effect, or another doubt; inactive means no such curve, though single readings can be large; an effect the other way counts as inactive or inconclusive. Potency means the concentration at half of the fitted maximal effect.

SMILES	Abeta rescue	FUS suppressor	aSyn rescue	TDP43 rescue	Mito fusion act
O=C(N/N=C\C=C\c1ccco1)C1COc2ccccc2O1 (stereo not drawn)	i	i	13%	14µM*	-1%
Cc1ccc(C2CC(c3ccccc3)=NN2c2ccc(S(N)(=O)=O)cc2)cc1 (stereo not drawn)	i	?	14%	?	/
CCNc1nc(NCC)nc(N(C#N)CCOc2ccccc2)n1	i	i	-5%	8%	13%
OC(c1ccccc1)c1nc(-c2ccccc2)cs1 (stereo not drawn)	i	i	5%	0%	/
Cc1cc(C)c(C(=O)NC2CC(C)(C)Cc3c2cnn3-c2ccccc2)o1 (stereo not drawn)	i	i	-9%	16µM*	-1%
O=[N+]([O-])c1ccc(Oc2cccc(C(F)(F)F)c2)nc1	i	i	-8%	23%	-5%
Cn1nc(C(=O)N2CCN(c3ccccc3F)CC2)c2c1-c1ccccc1SC2	i	i	/	18µM*	/
Cc1ccc(O)c(C(=O)/C=C/c2ccc3c(c2)OCCCO3)c1	i	i	-18%	14µM*	18%
CC(=O)Nc1sc(NC(=O)c2ccco2)nc1-c1cccs1	i	i	7%	-1%	-9%
Cc1nc(CS(=O)(=O)c2ccc(Cl)cc2)cc(Sc2ccc(Cl)cc2)n1	i	i	4%	28µM*	?
O=C1C2C(C(=O)N1/N=C/c1ccc([N+](=O)[O-])o1)C1C=CC2C12CC2 (stereo not drawn)	i	/	26%	18µM*	1%
O=C(Nc1nc(COc2ccccc2)cs1)c1ccccc1F	i	i	-5%	0%	16µM*
Nc1nnc(-c2ccccc2F)s1	i	i	-1%	-18%[9.22 µM]	6%
CCOc1ccc(C2=CC(=O)C[C@H](c3ccc(OC)cc3)C2)cc1	i	i	12%	13µM*	?
COC(=O)Cc1c[nH]c2cccc(OCC(O)CN(Cc3ccc([N+](=O)[O-])cc3)C(C)(C)C)c12 (stereo not drawn)	i	i	0%	-5%	-14%
Cc1nnc(SCc2ccc(Cl)c(Cl)c2)s1	i	/	6%	13µM*	0%
COC(=O)C1CN(C2CCCC2)CCS(=O)(=O)N1Cc1ccc(F)cc1 (stereo not drawn)	/	i	/	/	/
COc1ccc(C2CC(O)(c3ccccc3)Oc3cc(OC)ccc32)cc1 (stereo not drawn)	i	i	?	20µM*	?
COc1ccc(C(=O)CSc2nnc(-c3n[nH]c4c3CCC4)n2N)cc1OC	/	i	/	/	/
C/C(=N/NC(N)=S)c1cc2ccc(O)cc2oc1=O	11µM*	i	-6%	20%	3%
O=C(Nc1ccccc1N1CCN(C(=O)c2ccccc2)CC1)c1cc(Br)ccc1Cl	i	25µM*	14%	?	11%
COC(=O)c1cccc(NC(=O)COc2cccc([N+](=O)[O-])c2)c1	i	i	0%	11µM*	-1%
c1ccc(-c2nnc(CSc3ccc4c(c3)OCCO4)o2)cc1	i	i	7%	13µM*	0%
Cc1cc2ccccc2n1CCNC(=O)c1cccc(Cl)c1	i	i	/	14µM*	/
COc1cccc(NC(=O)COc2ccccc2C(=O)Nc2ccccc2)c1	/	/	1%	/	/
SMILES	Abeta rescue	FUS suppressor	aSyn rescue	TDP43 rescue	Mito fusion act
CCCCCCn1c(-c2cccs2)n[nH]c1=S	6.3µM*	i	2%	-12%[0.397 µM]	5%
CCOC(=O)c1ccc2nc(NC(=O)C(C)C)sc2c1	?	i	-6%	10µM*	15%
O=[N+]([O-])c1ccc(SNc2ccccc2)c([N+](=O)[O-])c1	i	/	0%	?	/
CCc1ccc(OCC(=O)NCc2ccco2)c(Br)c1	i	i	-3%	13µM*	2%
COc1ccc2ccccc2c1C=Nn1c(-c2n[nH]c3c2CCC3)n[nH]c1=S	/	i	/	/	/
COc1ccc(C=CC(=O)c2c(OC)cc(OC)c(OC)c2O)cc1	i	i	-5%	11%	/
CCN(CC)C(=O)Cn1c(=O)n(CCCCCC(=O)NCc2ccc3c(c2)OCO3)c(=O)c2sccc21	i	i	/	6%	/
O=C1c2ccccc2NC(c2cn[nH]c2-c2ccc(Cl)cc2)N1O (stereo not drawn)	i	25µM*	-16%	-4%	14%
COc1ccc(Br)cc1CNC(=O)CCC(=O)N1CCSc2ccccc21	i	?	-1%	22µM*!	3%
Cc1ccc(C)n1-c1ccc(-c2ccnc(N)n2)cc1	i	i	11%	32µM*	11%
O=C(CSc1ncnc2sc3c(c12)CCCC3)c1ccccc1	i	i	-8%	-2%	4%
O=[N+]([O-])c1cc(S(=O)(=O)C(F)(F)F)ccc1N1CCN(c2ccccc2)CC1	i	i	1%	13%	?
CCOC(=O)c1cc2c(=O)n3cccc(C)c3nc2n(Cc2ccco2)c1=NC(=O)c1cccnc1	i	?	3%	-1%	-5%
CN(C)c1cccc(-c2nnc(SCC(=O)NCc3ccco3)n2C)c1	/	/	-7%	/	/
Brc1ccc(Oc2nsnc2N2CCOCC2)cc1	i	i	-6%	11µM*	1%
CCCNc1nc(Nc2ccc(C)c(Cl)c2)c2cnn(C)c2n1	i	i	1%	?	-7%
Cc1cccc(CSc2cn(CC(=O)N3CCOCC3)c3ccccc23)c1	i	?	14%	?	9%
C[C@@H]1CCC[C@@]2(O[C@@H](CCO)C[C@H](O)[C@H]2O)O1	i	i	0%	-9%	/
O=C1C=C(c2cc3ccccc3s2)C[C@@H](c2ccc(F)cc2)C1	i	i	1%	18µM*	?
CCOC(=O)c1cnc(Nc2ccccc2)nc1C(F)(F)F	i	i	0%	18µM*	2%
Cc1ccc(S(=O)(=O)N2CCN(c3nc(-n4cccn4)nc4ccccc34)CC2)cc1	/	/	6%	/	/
Cc1csc(NC(=O)CSc2ccc([N+](=O)[O-])cn2)n1	i	i	3%	13µM*	-9%
COc1ccc(/C(N)=N/OC(=O)CC2CCCCC2)cc1OC	i	?	1%	22µM*	1%

Screening results from PubChem.
